About 8,800 targets were measured; listed, in parts, are those with a hit and a random draw of the rest. About 0.5% of all pairs of compound and target were hits.
Each target was assayed with CC(C)(C)Cn1c(N)nc2ccc(-c3[nH]c(C(C)(C)C)nc3-c3ccc(F)cc3)nc21 [ralimetinib] (assay: log2 fold change, soluble protein after heating vs DMSO (PISA); higher = thermal stabilisation; K562 lysate, 10 uM; active = over 0.2 and 3.5 SD of the protein, either way, in both replicates (recomputed)).
Method in brief: (§1)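 The values are log-two fold changes in thermal stability compared with solvent controls and come from duplicates. They were obtained by TMTpro 16plex LC-MS/MS, with channel sums equalised, on the supernatant after 21,000xg for 90 min. That supernatant came from crude K562 extract at 1 mg/mL protein treated with 10 μM compound for 30 min, heated for 3 min across 48°C-58°C, pooled and brought to 0.5% NP-40 at 4°C.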

Chain of UniProt P01116 (P01116 whole entry, looked up): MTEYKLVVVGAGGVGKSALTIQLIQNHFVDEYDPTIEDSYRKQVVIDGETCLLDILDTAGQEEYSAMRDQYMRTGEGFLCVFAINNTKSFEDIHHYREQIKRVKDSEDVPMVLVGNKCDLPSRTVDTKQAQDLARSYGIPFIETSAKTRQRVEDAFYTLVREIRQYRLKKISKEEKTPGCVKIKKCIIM
Chain of UniProt P07948 (P07948 whole entry, looked up): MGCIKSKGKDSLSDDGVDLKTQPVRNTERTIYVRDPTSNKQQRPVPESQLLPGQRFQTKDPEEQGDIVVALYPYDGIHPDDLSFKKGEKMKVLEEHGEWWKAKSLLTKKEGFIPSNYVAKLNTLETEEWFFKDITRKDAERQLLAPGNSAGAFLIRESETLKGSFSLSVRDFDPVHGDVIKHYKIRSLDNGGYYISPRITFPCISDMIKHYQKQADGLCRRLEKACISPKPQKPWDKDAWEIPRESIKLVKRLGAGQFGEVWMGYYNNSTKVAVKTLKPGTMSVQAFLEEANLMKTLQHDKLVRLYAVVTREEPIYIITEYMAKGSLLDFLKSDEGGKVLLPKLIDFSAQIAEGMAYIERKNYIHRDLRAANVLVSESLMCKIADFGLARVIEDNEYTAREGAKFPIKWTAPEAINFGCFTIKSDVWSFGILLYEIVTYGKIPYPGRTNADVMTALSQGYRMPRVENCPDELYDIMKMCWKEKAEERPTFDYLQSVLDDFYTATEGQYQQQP
Chain of UniProt Q9H204 (Q9H204 whole entry, looked up): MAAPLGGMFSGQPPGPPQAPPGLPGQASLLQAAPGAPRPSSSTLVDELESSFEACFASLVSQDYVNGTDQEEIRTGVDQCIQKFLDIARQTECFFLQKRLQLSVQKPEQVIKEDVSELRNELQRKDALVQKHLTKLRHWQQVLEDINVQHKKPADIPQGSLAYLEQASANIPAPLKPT
Chain of UniProt O75970 (O75970 whole entry, looked up): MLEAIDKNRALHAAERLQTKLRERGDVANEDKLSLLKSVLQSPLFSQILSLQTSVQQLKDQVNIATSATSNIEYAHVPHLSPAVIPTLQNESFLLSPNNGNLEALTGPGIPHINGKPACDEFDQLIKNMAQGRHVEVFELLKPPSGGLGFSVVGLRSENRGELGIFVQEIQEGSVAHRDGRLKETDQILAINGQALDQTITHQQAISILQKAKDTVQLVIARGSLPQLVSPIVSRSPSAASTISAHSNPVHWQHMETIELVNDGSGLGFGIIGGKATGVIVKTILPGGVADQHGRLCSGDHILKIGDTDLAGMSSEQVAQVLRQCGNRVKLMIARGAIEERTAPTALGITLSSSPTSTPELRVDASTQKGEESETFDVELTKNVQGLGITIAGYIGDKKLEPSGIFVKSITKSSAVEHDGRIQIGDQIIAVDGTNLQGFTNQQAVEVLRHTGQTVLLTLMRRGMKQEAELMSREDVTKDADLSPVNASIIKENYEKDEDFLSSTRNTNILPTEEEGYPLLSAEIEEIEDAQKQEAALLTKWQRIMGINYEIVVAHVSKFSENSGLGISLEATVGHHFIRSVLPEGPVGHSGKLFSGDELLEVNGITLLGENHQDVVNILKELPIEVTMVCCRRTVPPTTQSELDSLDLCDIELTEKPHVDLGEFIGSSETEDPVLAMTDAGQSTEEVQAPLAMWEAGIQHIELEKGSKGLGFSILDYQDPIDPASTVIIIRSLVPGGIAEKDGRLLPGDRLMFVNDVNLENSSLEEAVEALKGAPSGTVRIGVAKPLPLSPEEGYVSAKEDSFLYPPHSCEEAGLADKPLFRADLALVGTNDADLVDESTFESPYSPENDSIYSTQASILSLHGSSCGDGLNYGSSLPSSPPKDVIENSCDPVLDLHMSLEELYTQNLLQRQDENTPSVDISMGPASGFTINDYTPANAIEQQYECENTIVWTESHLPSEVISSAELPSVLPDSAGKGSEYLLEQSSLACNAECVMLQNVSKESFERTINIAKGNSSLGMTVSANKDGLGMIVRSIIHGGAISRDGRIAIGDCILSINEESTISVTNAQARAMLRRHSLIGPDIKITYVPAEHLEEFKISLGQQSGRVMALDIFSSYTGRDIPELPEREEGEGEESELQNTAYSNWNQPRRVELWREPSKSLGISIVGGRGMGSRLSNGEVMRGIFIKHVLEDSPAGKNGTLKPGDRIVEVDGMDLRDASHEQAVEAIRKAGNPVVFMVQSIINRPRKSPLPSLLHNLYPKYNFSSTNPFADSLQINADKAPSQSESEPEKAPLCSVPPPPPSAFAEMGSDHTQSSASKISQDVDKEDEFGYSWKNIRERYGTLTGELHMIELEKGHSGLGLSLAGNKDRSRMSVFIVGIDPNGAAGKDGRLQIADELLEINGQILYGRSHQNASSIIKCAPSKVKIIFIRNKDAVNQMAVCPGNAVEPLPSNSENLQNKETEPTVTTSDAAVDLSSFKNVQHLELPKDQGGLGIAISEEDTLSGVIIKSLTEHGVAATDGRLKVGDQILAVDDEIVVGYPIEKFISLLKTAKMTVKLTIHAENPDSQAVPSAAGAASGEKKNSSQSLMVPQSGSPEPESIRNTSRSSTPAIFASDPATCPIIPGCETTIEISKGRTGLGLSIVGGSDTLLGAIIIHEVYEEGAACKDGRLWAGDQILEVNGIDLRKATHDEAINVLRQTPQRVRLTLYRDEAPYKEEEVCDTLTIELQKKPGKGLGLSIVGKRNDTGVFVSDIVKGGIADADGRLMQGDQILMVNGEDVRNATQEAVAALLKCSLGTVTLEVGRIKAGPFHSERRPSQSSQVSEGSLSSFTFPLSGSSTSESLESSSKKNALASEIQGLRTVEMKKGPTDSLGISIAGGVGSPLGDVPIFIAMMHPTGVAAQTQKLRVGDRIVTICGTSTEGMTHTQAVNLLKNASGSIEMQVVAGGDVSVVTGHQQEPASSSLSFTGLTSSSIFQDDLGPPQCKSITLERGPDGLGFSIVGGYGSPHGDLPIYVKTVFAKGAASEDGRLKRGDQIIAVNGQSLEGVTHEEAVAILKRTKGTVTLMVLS
Chain of UniProt Q9Y4F3 (Q9Y4F3 whole entry, looked up): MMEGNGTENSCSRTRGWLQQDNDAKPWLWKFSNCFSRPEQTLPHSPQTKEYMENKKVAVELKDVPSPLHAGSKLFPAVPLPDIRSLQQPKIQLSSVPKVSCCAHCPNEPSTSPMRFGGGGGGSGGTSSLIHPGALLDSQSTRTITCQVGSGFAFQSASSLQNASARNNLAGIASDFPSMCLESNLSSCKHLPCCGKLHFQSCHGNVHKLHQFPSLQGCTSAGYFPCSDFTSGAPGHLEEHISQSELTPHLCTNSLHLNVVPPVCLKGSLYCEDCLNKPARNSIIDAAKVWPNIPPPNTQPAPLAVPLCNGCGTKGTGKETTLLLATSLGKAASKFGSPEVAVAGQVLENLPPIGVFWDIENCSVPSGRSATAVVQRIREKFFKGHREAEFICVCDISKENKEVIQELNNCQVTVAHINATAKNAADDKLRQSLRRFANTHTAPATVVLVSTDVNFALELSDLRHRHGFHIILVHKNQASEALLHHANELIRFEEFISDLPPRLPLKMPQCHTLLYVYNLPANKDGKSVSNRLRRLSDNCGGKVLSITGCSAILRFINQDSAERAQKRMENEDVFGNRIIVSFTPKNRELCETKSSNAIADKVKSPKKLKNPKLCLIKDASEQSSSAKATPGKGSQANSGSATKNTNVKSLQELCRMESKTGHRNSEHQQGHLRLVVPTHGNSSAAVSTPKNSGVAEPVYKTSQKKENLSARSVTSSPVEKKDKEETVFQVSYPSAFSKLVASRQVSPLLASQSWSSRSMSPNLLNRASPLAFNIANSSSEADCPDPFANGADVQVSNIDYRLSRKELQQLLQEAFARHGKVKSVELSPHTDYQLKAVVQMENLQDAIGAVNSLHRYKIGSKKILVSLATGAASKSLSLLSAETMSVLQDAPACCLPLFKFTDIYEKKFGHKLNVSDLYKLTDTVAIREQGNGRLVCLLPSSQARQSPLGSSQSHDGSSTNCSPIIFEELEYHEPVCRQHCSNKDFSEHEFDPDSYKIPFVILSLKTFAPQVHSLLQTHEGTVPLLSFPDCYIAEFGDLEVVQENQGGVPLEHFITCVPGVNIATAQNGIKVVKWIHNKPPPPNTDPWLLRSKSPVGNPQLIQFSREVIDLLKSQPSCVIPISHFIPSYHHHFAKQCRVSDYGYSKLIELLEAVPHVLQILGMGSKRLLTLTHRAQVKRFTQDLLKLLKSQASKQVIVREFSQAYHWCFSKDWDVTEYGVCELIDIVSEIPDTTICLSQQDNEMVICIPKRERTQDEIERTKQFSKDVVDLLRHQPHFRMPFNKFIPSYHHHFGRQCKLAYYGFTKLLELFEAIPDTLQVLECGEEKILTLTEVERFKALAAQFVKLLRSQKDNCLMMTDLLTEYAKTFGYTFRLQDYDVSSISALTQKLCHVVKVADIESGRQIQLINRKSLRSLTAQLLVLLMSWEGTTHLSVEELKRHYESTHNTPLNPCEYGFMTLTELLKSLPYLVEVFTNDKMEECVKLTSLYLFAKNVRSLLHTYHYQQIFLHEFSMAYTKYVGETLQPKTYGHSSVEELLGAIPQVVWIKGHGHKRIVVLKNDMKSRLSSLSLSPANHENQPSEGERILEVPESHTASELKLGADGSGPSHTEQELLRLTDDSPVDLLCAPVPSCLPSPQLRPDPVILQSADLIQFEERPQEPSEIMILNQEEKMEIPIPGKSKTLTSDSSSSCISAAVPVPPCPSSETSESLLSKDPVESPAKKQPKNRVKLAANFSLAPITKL
Chain of UniProt P53778 (P53778 whole entry, looked up): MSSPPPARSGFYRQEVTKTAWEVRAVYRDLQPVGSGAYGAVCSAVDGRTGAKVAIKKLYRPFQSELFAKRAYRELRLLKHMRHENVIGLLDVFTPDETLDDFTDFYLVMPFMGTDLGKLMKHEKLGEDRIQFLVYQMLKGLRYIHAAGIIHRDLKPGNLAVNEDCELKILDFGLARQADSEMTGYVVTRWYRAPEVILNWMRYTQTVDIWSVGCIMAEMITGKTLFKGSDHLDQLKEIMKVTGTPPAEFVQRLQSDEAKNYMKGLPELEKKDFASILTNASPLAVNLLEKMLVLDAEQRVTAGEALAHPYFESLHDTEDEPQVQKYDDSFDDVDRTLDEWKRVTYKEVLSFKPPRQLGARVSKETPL

log2 fold change, inactive:
LRIF1 (UniProt Q5T3J3) -0.09
MEX3A (UniProt A1L020) -0.21
KIF26A (UniProt Q9ULI4) -0.125
KRI1 (UniProt Q8N9T8) 0.047
MEGF8 (UniProt Q7Z7M0) -0.019
MDM2 isoform 11 (UniProt Q00987) 0.038
KRAS (UniProt P01116) -0.023
MBTPS1 (UniProt Q14703) 0.056
MARF1 (UniProt Q9Y4F3) 0.034
MOCS3 (UniProt O95396) -0.016
LYN isoform 2 (UniProt P07948) -0.104
MDM1 (UniProt Q8TC05) 0.037
KIF3C (UniProt O14782) -0.038
MED28 (UniProt Q9H204) -0.032
KRAS isoform 2 (UniProt P01116) 0.071
MAPKAP1 (UniProt Q9BPZ7) -0.019
MPDZ (UniProt O75970) 0.024
LRRC7 (UniProt Q96NW7) -0.115
MRPL22 (UniProt Q9NWU5) 0.018
LRRIQ1 (UniProt Q96JM4) -0.041
MAPK12 (UniProt P53778) -0.001
MPP5 (UniProt Q8N3R9) 0.019

These targets were tested with CC(C)(O)CC(=O)NCCn1ccc2ncnc(Nc3ccc(Oc4cccc(C(F)(F)F)c4)c(Cl)c3)c21 in the same assay as above.
Method in brief: as §1

log2 fold change, inactive:
LRIF1 (UniProt Q5T3J3) -0.055
MEX3A (UniProt A1L020) -0.123
KIF26A (UniProt Q9ULI4) 0.084
KRI1 (UniProt Q8N9T8) -0.018
MEGF8 (UniProt Q7Z7M0) -0.124
MDM2 isoform 11 (UniProt Q00987) -0.08
KRAS (UniProt P01116) 0.063
MBTPS1 (UniProt Q14703) -0.045
MARF1 (UniProt Q9Y4F3) -0.042
MOCS3 (UniProt O95396) -0.014
LYN isoform 2 (UniProt P07948) 0.106
MDM1 (UniProt Q8TC05) -0.054
KIF3C (UniProt O14782) -0.032
MED28 (UniProt Q9H204) -0.025
KRAS isoform 2 (UniProt P01116) -0.078
MAPKAP1 (UniProt Q9BPZ7) 0
MPDZ (UniProt O75970) -0.157
LRRC7 (UniProt Q96NW7) -0.073
MRPL22 (UniProt Q9NWU5) -0.033
LRRIQ1 (UniProt Q96JM4) 0.019
MAPK12 (UniProt P53778) -0.029
MPP5 (UniProt Q8N3R9) -0.063

Source: the supplement of paper PMC10849652
